# PubChem BioAssay (NCATS)
# Values without a mark were called inactive. Results filed as inconclusive are left out. Calls of active or inactive are those of the source. Unless noted, the call rests on the fitted dose curve; in most records, active means well fitted curve in the direction sought with a large enough effect; inconclusive means small, poorly fitted or top-dose-only effect, or another doubt; inactive means no such curve, though single readings can be large; an effect the other way counts as inactive or inconclusive.
# Key:
# [1] = AP1 Signaling Pathway (AID 357; active means well fitted curve in either direction with a large enough effect, not every such curve was filed as active;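 further: ME-180 reporter cells stimulated with EGF at its EC50 level; on the % scale 0 is the no-effect control and ±100 the full control effect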); conditions: ME-180 AP-1-bla reporter, EGF-induced, beta-lactamase ratio, 5 h; at 7.69 µM (top of the series) unless noted
# Method in brief: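 In this screen, ME-180 cells in Opti-MEM with 0.5% dialyzed FBS received EC50 EGF and compound titrations for 5 h. AP-1 reporter beta-lactamase was detected via CCF4 ratio, giving AC50 for positive and negative modulators.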
# [2] = target: Cytochrome P450 1A2 (Homo sapiens) (UniProt P05177); assay: p450-cyp1a2 (AID 410; calls by dose curve; further: potency means the concentration at half of the fitted maximal effect)
# Sequence of Cytochrome P450 1A2 (Homo sapiens) (P05177 whole entry, looked up): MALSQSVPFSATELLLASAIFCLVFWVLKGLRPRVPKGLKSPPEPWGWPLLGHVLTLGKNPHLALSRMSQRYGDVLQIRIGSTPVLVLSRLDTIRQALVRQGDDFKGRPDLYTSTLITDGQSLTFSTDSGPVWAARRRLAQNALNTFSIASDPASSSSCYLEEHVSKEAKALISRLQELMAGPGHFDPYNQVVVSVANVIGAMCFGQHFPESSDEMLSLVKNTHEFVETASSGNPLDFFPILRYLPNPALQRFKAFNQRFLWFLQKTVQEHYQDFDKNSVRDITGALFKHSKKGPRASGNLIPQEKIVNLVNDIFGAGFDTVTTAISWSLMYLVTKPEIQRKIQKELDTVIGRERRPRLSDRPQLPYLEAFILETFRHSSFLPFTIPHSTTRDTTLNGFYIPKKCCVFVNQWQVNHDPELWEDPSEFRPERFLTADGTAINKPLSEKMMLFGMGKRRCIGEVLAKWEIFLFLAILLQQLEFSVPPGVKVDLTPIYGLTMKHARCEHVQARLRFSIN
# Method in brief: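 Human CYP1A2 (20nM) demethylated Luciferin-ME at its Km (100uM) in 100mM KPO4. After 10 min compound preincubation, NADPH regeneration ran the reaction 60 min at room temperature. Luciferin was read by luminescence, normalized to 57 uM furafylline.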
# [3] = NFAT Signaling Pathway (AID 444; active means well fitted curve in either direction with a large enough effect, not every such curve was filed as active;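 further: carbachol stimulus at about its EC50 of 1 µM final; on the % scale 0 is the no-effect control and ±100 the full control effect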); conditions: Jurkat NFAT-bla M1, carbachol, beta-lactamase ratio, 5 h; at 7.69 µM (top of the series) unless noted
# Method in brief: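 Jurkat cells carrying an NFAT-driven β-lactamase reporter and co-transfected muscarinic M1 receptor were treated with compound plus carbachol (1 uM final, an EC50 level) for 5 h at 37 °C. CCF4 loading followed for 1 h at RT; 460/530 nm ratio gave %activity.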
# [4] = Stat Signaling Pathway (AID 446; active means well fitted curve in either direction with a large enough effect, not every such curve was filed as active;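 further: ME-180 cervical cancer cells given 40 pM IL-6 alongside compound; SIE-controlled beta-lactamase reporter measured as 460/530 nm FRET emission ratio; on the % scale 0 is the no-effect control and ±100 the full control effect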); conditions: ME-180 SIE beta-lactamase reporter, IL-6 stimulated, 5 h; at 7.69 µM (top of the series) unless noted
# Method in brief: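 Reporter line: ME-180 cervical carcinoma, SIE-beta-lactamase. Treatment: compound with 40 pM IL-6, 5 hrs, 37 C, in low-serum OPTI-MEM with 10 mM HEPES pH 7.3. Detection: 460/530 nm fluorescence.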
# [5] = target: Glucocorticoid receptor (Homo sapiens) (UniProt P04150); assay: GR-GFP Redistribution (AID 450;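 active means compounds whose dose series gives a full or clear partial fitted curve of increased nuclear translocation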; further: potency means the concentration at half of the fitted maximal effect); conditions: U2OS GR-GFP nuclear translocation, laser cytometry, 2 h
# Sequence of Glucocorticoid receptor (Homo sapiens) (P04150 whole entry, looked up, the tested form may be a part): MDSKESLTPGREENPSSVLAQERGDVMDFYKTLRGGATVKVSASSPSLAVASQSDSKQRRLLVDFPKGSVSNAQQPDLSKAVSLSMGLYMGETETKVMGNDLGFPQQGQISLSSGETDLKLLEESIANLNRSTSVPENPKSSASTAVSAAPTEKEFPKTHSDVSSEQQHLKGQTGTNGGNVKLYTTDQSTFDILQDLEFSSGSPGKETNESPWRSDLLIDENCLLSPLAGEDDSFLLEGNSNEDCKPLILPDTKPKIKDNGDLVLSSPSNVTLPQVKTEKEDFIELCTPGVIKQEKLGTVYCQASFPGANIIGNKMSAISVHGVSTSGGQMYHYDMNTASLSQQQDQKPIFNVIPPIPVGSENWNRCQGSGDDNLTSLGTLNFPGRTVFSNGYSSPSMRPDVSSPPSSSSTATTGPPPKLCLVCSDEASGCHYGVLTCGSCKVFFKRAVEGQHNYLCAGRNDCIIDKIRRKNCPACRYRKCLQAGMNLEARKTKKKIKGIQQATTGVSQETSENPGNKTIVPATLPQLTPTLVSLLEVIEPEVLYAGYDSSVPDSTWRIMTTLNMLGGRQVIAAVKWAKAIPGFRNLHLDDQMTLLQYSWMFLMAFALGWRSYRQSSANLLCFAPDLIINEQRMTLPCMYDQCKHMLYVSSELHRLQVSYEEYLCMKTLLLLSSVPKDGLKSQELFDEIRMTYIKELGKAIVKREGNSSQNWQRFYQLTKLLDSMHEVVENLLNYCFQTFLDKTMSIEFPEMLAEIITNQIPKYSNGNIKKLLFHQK
# [6] = target: Glucocorticoid receptor (Homo sapiens) (UniProt P04150); assay: GR-EFC Redistribution (AID 451; calls by dose curve; further: potency means the concentration at half of the fitted maximal effect); conditions: CHO-K1 GR-EFC translocation, beta-gal luminescence, 2 h
# Method in brief: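 CHO-K1 cells stably expressing nuclear-localized β-gal enzyme acceptor and GR fused C-terminally to the enzyme donor fragment; ligand-driven nuclear translocation restores β-gal by complementation. Compounds titrated up to 46 uM final, 2 h at 37 °C; luminescence read.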
# [7] = target: Mitogen-activated protein kinase 10 (Mus musculus) (UniProt Q61831); assay: JNK3 AlphaScreen Assay (AID 530; active means well fitted curve in either direction with a large enough effect, not every such curve was filed as active;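 further: kinase came from lysate of stimulated human HepG2 cells; signal reports phosphorylation of biotinylated GST-cJun 1-79 at Ser73 with 10 µM ATP; on the % scale 0 is the no-effect control and ±100 the full control effect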)
# Method in brief: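 JNK3 came from HepG2 lysates pre-activated with IL-1beta and TNF-alpha and phosphorylated biotinylated GST-cJun (1-79) at 10 uM ATP, pH 7.6, room temperature. Compounds were titrated. AlphaScreen signal used anti-phospho-cJun (Ser73) antibody.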
# [8] = target: 3',5'-cyclic-AMP phosphodiesterase 4B (Homo sapiens) (UniProt Q07343); assay: qHTS Assay for Inhibitors of PDE-IV (AID 607; active means well fitted activation curve with a large enough effect in the main read-out, with a control signal flat, not every such curve was filed as active; further: % of control where 0% means no effect)
# Sequence of 3',5'-cyclic-AMP phosphodiesterase 4B (Homo sapiens) (Q07343 whole entry, looked up): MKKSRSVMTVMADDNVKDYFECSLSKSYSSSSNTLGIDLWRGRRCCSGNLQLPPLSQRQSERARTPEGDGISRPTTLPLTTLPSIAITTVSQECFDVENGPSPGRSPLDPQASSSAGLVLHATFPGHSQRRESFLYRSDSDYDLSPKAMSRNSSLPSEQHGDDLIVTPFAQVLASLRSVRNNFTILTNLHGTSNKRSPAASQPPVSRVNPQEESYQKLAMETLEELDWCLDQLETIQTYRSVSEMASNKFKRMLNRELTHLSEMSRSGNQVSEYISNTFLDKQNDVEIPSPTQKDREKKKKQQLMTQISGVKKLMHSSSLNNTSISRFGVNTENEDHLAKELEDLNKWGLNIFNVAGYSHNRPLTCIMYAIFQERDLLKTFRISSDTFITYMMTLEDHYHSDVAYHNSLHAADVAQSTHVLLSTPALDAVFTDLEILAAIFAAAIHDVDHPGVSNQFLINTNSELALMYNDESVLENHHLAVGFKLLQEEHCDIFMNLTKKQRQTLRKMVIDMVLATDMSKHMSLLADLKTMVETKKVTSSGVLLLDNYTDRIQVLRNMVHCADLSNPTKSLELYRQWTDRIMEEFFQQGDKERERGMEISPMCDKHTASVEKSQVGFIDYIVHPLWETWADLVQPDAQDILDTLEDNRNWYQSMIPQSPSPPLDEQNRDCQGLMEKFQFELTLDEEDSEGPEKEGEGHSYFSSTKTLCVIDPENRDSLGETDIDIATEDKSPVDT
# Method in brief: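 Cell-based read-out of cAMP via a modified cyclic nucleotide-gated channel and membrane potential dye (535/590 nm) in HEK293 cells expressing PDE4 endogenously. Compounds tested up to 22.9 uM final; 100 uM RO 20-1724 reference.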
# [9] = target: Cytochrome P450 3A4 (Homo sapiens) (UniProt P08684); assay: qHTS Assay for Activators of Cytochrome P450 3A4 (AID 885); further: nearly all actives have a fitted effect of over 65% in size
# Sequence of Cytochrome P450 3A4 (Homo sapiens) (P08684 whole entry, looked up): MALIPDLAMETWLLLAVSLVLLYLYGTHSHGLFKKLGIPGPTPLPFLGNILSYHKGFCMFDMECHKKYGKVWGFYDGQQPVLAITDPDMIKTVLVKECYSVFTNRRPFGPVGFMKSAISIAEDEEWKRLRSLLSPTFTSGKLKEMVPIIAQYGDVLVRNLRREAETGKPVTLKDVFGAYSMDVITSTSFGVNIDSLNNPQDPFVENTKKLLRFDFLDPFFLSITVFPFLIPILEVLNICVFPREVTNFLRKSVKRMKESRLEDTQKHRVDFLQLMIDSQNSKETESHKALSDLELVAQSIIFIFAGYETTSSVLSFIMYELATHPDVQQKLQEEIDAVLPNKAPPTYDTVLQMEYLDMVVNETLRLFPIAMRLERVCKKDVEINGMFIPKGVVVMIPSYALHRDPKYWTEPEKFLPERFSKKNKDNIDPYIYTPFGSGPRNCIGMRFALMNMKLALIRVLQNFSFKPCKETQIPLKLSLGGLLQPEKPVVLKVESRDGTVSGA
# Method in brief: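 Signal was normalized against complete inhibition by 57 uM ketoconazole. The reaction used 20nM CYP3A4 with 25uM Luciferin-PPXE, 10-min compound preincubation and a 60-min NADPH-supported step at RT.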
# [10] = target: Cytochrome P450 2D6 (Homo sapiens) (UniProt P10635); assay: qHTS Assay for Inhibitors and Substrates of Cytochrome P450 2D6 (AID 891); further: potency means the concentration at half of the fitted maximal effect; nearly all actives have a fitted effect of over 60% in size
# Sequence of Cytochrome P450 2D6 (Homo sapiens) (P10635 whole entry, looked up): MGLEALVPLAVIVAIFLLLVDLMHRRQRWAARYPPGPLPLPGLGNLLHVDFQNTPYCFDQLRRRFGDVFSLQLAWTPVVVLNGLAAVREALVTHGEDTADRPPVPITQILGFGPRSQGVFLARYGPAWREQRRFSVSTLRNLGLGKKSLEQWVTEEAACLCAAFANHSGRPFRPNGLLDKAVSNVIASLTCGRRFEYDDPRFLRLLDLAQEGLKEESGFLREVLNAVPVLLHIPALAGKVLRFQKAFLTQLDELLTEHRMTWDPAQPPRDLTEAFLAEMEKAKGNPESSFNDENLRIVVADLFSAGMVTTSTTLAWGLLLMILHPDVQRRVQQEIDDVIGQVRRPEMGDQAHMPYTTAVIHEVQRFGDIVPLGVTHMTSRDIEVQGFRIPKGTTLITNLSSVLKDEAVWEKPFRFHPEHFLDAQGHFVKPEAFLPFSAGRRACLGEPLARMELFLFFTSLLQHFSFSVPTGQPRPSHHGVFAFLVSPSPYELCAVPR
# Method in brief: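 Human CYP2D6 (5 nM) with 30 uM Luciferin-ME EGE (at Km) in 100 mM KPO4, compound preincubated 10 min, then NADPH regeneration system for 60 min at room temperature. Luciferin read by luminescence; normalized to 1.43 uM quinidine.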
# [11] = target: Cytochrome P450 2C19 (Homo sapiens) (UniProt P33261); assay: qHTS Assay for Inhibitors and Substrates of Cytochrome P450 2C19 (AID 899); further: potency means the concentration at half of the fitted maximal effect; nearly all actives have a fitted effect of over 60% in size
# Method in brief: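 Human CYP2C19 (5nM) with Luciferin-H EGE at 10uM (its KM) in 50mM KPO4 was preincubated with compound for 10 min at 37C. NADPH regeneration started a 60 min 37C reaction. Luciferin was read by luminescence, normalized to 57uM ketoconazole.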
# [12] = qHTS Assay for Identification of Small Molecule Agonists for Hypoxia Response Element Signaling Pathway (AID 914; active means well fitted activation curve with a large enough effect in the signal ratio, with a control signal flat, not every such curve was filed as active; the % refers to the signal ratio; further: % of control where 0% means no effect); conditions: ME-180 (cervical carcinoma) HRE-bla reporter, beta-lactamase ratio, CoCl2, 17 h; activation: stronger effect = higher value
# Method in brief: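 Reporter activity (beta-lactamase, CCF4 460nm/530nm ratio) in HRE-bla ME-180 cells is recorded after 17 h compound exposure with EC50 CoCl2 at 37 degrees Celsius. AC50 values come from titration data.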
# [13] = target: Dual specificity protein kinase CLK4 (Homo sapiens) (UniProt Q9HAZ1); assay: qHTS Assay for Inhibitors of CDC-like Kinase 4 (Kinase-Glo Assay) (AID 1770); further: nearly all actives have a fitted effect of over 65% in size; further: potency means the concentration at half of the fitted maximal effect
# Sequence of Dual specificity protein kinase CLK4 (Homo sapiens) (Q9HAZ1 whole entry, looked up): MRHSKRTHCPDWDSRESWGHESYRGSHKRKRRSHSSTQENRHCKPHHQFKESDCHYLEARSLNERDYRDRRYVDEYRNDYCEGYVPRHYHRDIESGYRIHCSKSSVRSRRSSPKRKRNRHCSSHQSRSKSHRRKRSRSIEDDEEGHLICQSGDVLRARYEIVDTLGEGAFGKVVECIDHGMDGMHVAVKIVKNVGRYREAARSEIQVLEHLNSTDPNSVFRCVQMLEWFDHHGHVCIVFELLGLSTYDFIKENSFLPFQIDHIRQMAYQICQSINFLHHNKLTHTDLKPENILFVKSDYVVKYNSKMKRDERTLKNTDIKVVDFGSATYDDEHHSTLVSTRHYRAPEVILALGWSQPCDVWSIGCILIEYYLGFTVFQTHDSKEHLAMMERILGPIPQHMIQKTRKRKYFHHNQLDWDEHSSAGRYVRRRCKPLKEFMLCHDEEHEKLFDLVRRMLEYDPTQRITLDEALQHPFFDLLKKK
# Method in brief: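 Inhibition was judged from remaining ATP, measured by Ultra-Glo luciferase bioluminescence after Clk4 (25 nM) had acted on RS peptide at 1 uM ATP for 4.5 hours, room temperature.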
# [14] = target: Dual specificity protein kinase CLK4 (Homo sapiens) (UniProt Q9HAZ1); assay: qHTS Assay for Inhibitors of CDC-like Kinase 4 (ADP-Glo Assay) (AID 1771); further: nearly all actives have a fitted effect of over 70% in size; further: potency means the concentration at half of the fitted maximal effect
# Method in brief: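 Clk4 (25 nM) was incubated 1 hr at room temperature with 100 uM RS repeat peptide and 1 uM ATP in buffer with 2 mM MgCl2, 0.5 mM EGTA, 2.5 mM DTT. ADP formed was quantified by ADP-Glo luminescence.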
# [15] = target: Dual specificity protein kinase CLK4 (Homo sapiens) (UniProt Q9HAZ1); assay: qHTS Assay for Inhibitors of CDC-like Kinase 4 (ADP-FP Assay) (AID 1795); further: nearly all actives have a fitted effect of over 60% in size; further: potency means the concentration at half of the fitted maximal effect
# Method in brief: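 Inhibition of ADP formation by 6.25 nM Clk4 is measured using 1 uM ATP and 100 uM RS repeat peptide over one hour. Produced ADP displaces a fluorescent tracer from antibody, lowering polarization.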
# [16] = Primary qHTS for small molecule stabilizers of the endoplasmic reticulum resident proteome: Secreted ER Calcium Modulated Protein (SERCaMP) assay (AID 1508630); further: on the % scale 0 is the no-effect control and ±100 the full control effect
# Method in brief: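 GLuc-SERCaMP-expressing SH-SY5Y cells, pretreated 16 h with compound, are challenged with thapsigargin to empty ER calcium stores; after 4 h, coelenterazine is added directly to the medium and luminescence is imaged.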
# [17] = target: Cytochrome P450 3A4 (Homo sapiens) (UniProt P08684); assay: qHTS Assay for Inhibitors and Substrates of Cytochrome P450 3A4 (AID 884); further: potency means the concentration at half of the fitted maximal effect; nearly all actives have a fitted effect of over 50% in size
# Method in brief: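 20 nM human CYP3A4 with 25 uM Luciferin-PPXE (at KM) in 200 mM KPO4, preincubated 10 min with compound; NADPH regeneration started a 60 min RT reaction. Luciferin detected by luminescence, normalized to 57 uM ketoconazole as full inhibition.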
# [18] = target: Ubiquitin carboxyl-terminal hydrolase 1 (Homo sapiens) (UniProt O94782); assay: Inhibitors of USP1/UAF1: Pilot qHTS (AID 504865);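 further: rhodamine fluorescence freed from ubiquitin-rhodamine substrate followed over time; top concentration of the series differs between compounds; on the % scale 0 is the no-effect control and ±100 the full control effect; nearly all actives have a fitted effect of over 35% in size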
# Sequence of Ubiquitin carboxyl-terminal hydrolase 1 (Homo sapiens) (O94782 whole entry, looked up): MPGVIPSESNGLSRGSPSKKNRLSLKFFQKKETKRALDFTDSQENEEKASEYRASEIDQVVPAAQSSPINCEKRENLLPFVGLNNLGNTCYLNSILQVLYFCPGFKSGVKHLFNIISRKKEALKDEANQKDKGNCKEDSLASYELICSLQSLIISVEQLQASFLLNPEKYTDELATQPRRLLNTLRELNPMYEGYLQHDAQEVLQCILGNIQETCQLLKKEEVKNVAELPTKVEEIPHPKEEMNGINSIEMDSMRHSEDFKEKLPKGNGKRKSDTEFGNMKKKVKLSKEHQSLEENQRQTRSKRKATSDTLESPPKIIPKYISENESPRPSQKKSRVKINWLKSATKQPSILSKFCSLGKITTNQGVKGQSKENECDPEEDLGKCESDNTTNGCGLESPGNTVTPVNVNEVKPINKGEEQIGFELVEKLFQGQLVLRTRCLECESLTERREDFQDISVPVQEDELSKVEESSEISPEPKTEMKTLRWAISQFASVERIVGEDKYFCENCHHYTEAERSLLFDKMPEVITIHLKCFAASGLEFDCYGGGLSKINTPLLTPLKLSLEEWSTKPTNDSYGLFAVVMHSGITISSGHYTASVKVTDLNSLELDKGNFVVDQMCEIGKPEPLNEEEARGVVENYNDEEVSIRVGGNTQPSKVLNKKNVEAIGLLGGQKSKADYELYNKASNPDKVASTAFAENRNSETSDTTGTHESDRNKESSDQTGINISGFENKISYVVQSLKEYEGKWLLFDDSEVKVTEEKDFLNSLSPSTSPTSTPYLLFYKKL
# Method in brief: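 Kinetic fluorescence assay: 1nM USP1/UAF1, 15 min compound preincubation, then 150nM Ub-Rho; 480/540 nm.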
# [19] = target: Lysosomal acid glucosylceramidase (Homo sapiens) (UniProt P04062); assay: Glucocerebrosidase-p2 (AID 348; in the data active means potency below about 10 µM; further: potency means the concentration at half of the fitted maximal effect); conditions: purified GBA, blue fluorogenic substrate, 40 min
# Sequence of Lysosomal acid glucosylceramidase (Homo sapiens) (P04062 whole entry, looked up): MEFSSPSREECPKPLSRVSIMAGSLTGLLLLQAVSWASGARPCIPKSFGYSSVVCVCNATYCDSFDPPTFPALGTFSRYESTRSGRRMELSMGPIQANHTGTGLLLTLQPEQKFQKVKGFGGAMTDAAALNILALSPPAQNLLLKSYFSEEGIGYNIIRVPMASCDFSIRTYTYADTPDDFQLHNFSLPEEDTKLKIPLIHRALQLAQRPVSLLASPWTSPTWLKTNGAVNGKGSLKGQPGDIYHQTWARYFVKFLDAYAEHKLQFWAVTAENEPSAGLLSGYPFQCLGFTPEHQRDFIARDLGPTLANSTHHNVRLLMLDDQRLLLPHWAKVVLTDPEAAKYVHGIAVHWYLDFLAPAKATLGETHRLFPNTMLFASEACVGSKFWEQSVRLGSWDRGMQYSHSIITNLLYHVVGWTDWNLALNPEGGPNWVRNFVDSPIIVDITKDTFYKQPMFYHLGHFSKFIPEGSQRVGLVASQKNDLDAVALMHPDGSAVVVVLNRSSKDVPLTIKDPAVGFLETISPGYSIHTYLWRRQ
# Method in brief: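 Compounds titrated from 0.6 nM upwards against 0.2 nM enzyme in pH 5.9 citric acid/KH2PO4, taurocholate, tween-20; blue fluorogenic substrate 80 uM, 40 min room temperature, stopped and read Ex 365/Em 440 for AC50.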
Structure (SMILES),"activity change, negative = inhibition [1]",Potency [2],"activity change, negative = inhibition [3]","activity, negative = inhibition [4]",Potency [5],Potency [6],Potency [7],Potency [8],Potency [9],Potency [10],Potency [11],activation [12],Potency [13],Potency [14],Potency [15],outcome [16],Potency [17],Potency [18],Potency [19]
COc1cccc(-c2nccc(N(C)Cc3ccco3)n2)c1,-11.4%,0.631 µM (active),-1.32%,-2.39%,> 46 µM,> 46 µM,inactive,inactive,inactive,1.26 µM (active),5.01 µM (active),-11.6%,8.91 µM (active),8.91 µM (active),7.94 µM (active),inactive,,,
COc1ccccc1CNc1ccnc(-c2ccc(N(C)C)cc2)n1,,0.794 µM (active),-1.75%,-10.8%,> 46 µM,> 46 µM,inactive,inactive,inactive,0.501 µM (active),,,inactive,inactive,inactive,inactive,7.94 µM (active),inactive,
CCNc1ncc2nc(-c3cn(C)c4ccccc34)c(=O)n(C[C@H]3CCCO3)c2n1,-16.7%,10 µM (active),16.3%,9.05%,> 9.22 µM,> 46 µM,inactive,,,,,,inactive,inactive,,inactive,,inactive,> 11.4 µM
N#CCCn1c(=O)cnc2cnc(Oc3cccc(Cl)c3)nc21,5.43%,,-14%,-4.72%,> 9.22 µM,> 46 µM,inactive,inactive,,,,,inactive,inactive,inactive,inactive,,inactive,
CNc1nc(-c2cccc(NS(C)(=O)=O)c2)nc2ccccc12,-8.82%,0.398 µM (active),6.53%,-10.2%,> 46 µM,> 46 µM,inactive,inactive,inactive,,,,14.1 µM (active),22.4 µM (active),,inactive,,inactive,> 11.4 µM
COc1cccc(Cn2c(=O)c(-c3cccc(C#N)c3)nc3cnc(N4CCOCC4)nc32)c1,0.3%,,0.194%,18.9%,> 9.22 µM,> 46 µM,inactive,inactive,,,,,inactive,inactive,inactive,inactive,,inactive,
O=c1c(-c2ccccc2)nc2cnc(N3CCOCC3)nc2n1Cc1ccc(F)cc1,,20 µM (active),,,> 9.22 µM,> 46 µM,inactive,,,,,,inactive,inactive,inactive,inactive,,inactive,
